The target of experiment [1] is Myc proto-oncogene protein (Homo sapiens) (UniProt P01106). Kind of experiment: ATG_Myc_CIS: Attagene CIS-FACTORIAL HepG2 Assay for human Myelocytomatosis (Myc) Proto-Oncogene Transcription Factor (AID 2282990; active means hit-call score of the fitted dose curve at least 0.9, where 1 is the maximum; inactive means score below 0.9). Particulars: HepG2, Attagene cis-reporter transcription factor activity; actives raise or lower the signal. A digest of the protocol: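 After 24 h chemical treatment of HepG2 cells carrying multiplexed cis-regulated reporter constructs, reporter transcripts quantified by RT-PCR and capillary electrophoresis of fluorescent fragments. Gain or loss fitted against DMSO baseline.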

Experiment [2] is described as follows: ATG_NF_kB_CIS: Attagene CIS-FACTORIAL HepG2 Assay for human Nuclear Factor Kappa B (NF-kB) (AID 2282991; active means hit-call score of the fitted dose curve at least 0.9, where 1 is the maximum; inactive means score below 0.9). Particulars: HepG2 Attagene cis-factorial NF-kB reporter mRNA; actives raise or lower the signal. The procedure, abridged: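 DMSO served as negative control and baseline for bidirectional curve fitting. Transiently transfected HepG2 cells were dosed for 24 h, then reporter transcripts were measured by RT-PCR with capillary electrophoresis detection.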

Experiment [3] in a line: ATG_NRF2_ARE_CIS: Attagene CIS-FACTORIAL HepG2 Assay for human Nuclear Factor Erythroid 2 Related Factor 2 (NFR2) response to Antioxidant Response Elements (ARE) (AID 2282992; active means hit-call score of the fitted dose curve at least 0.9, where 1 is the maximum; inactive means score below 0.9). Conditions: HepG2 Attagene ARE/NRF2 reporter, transcription factor activity; actives raise or lower the signal. A digest of the protocol:
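Fluorescence intensity of reporter-specific cDNA fragments, separated by capillary electrophoresis, reflects mRNA induction in transfected HepG2 cells at 24 h. Activity is fitted bidirectionally, DMSO serving as baseline.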

A short description of experiment [4]: ATG_Oct_MLP_CIS: Attagene CIS-FACTORIAL HepG2 Assay for human Octamer-Binding Transcription Factor (Oct) (AID 2282993; active means hit-call score of the fitted dose curve at least 0.9, where 1 is the maximum; inactive means score below 0.9). Particulars: HepG2 Attagene cis-factorial Oct reporter, mRNA; actives raise or lower the signal. The procedure, abridged: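 Cells of the HepG2 line express promoter-controlled reporter sequences whose mRNA levels, after 24 h treatment, are measured by RT-PCR and capillary electrophoresis. Increases and decreases are scored relative to DMSO.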

In experiment [5] the target is Cellular tumor antigen p53 (Homo sapiens) (UniProt P04637). As to the kind of experiment: ATG_p53_CIS: Attagene CIS-FACTORIAL HepG2 Assay for human p53 Transcription Factor (AID 2282994; active means hit-call score of the fitted dose curve at least 0.9, where 1 is the maximum; inactive means score below 0.9). Conditions: HepG2 p53 cis-element reporter, Attagene mRNA; actives raise or lower the signal. A digest of the protocol:
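Transiently transfected HepG2 (multiple cis reporter transcription units); exposure 24 h; reporter RNA via RT-PCR, 6-FAM extension, 2 h HpaI digest at 37 C, CE detection; DMSO baseline.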

The target of experiment [6] is human Peroxisome Proliferator-activated Receptor alpha (PPARa), PPARA (gene 5465) (UniProt Q07869). Kind of experiment: ATG_PPARa_TRANS: Attagene TRANS-FACTORIAL HepG2 Assay for human Peroxisome Proliferator-activated Receptor alpha (PPARa) (AID 2283001).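 On AC50: potency for gain of reporter signal over DMSO so agonist or activator.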 A digest of the protocol: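 Transfected HepG2 cells treated with test chemical for 24 h. RNA isolated, reverse-transcribed with oligo(dT), PCR-amplified, FAM-labelled and HpaI-digested. Fragments sized by capillary electrophoresis; gain-of-signal fit relative to DMSO.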

The target of experiment [7] is human Peroxisome Proliferator-activated Receptor delta (PPARd), PPARD (gene 5467) (UniProt Q03181). Kind of experiment: ATG_PPARd_TRANS: Attagene TRANS-FACTORIAL HepG2 Assay for human Peroxisome Proliferator-activated Receptor delta (PPARd) (AID 2283002). The procedure, abridged:
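Read-out is induced reporter mRNA, quantified by RT-PCR with fluorescent labelling and capillary electrophoresis after 24 h dosing. Cells are HepG2 transiently carrying multiple GAL4-UAS reporter units driven by exogenous NR-GAL4 chimeras; DMSO serves as baseline.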

Experiment [8] concerns the target Peroxisome proliferator-activated receptor gamma (Homo sapiens) (UniProt P37231). As to the kind of experiment: ATG_PPARg_TRANS: Attagene TRANS-FACTORIAL HepG2 Assay for human Peroxisome Proliferator-activated Receptor-gamma (PPARg) (AID 2283007). The procedure, abridged:
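Chimeric NR-Gal4 transactivation is measured in transiently transfected HepG2 cells by reporter mRNA induction at 24 h. Detection uses RT-PCR with fluorescent labelling and capillary electrophoresis; DMSO defines baseline.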

Experiment [9] deals with Nuclear receptor subfamily 1 group I member 2 (Homo sapiens) (UniProt O75469). Kind of experiment: ATG_PXR_TRANS: Attagene TRANS-FACTORIAL HepG2 Assay for human Pregnane X Receptor (PXR) (AID 2283008). The procedure, abridged: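 Transient HepG2 transfectants carrying multiplexed reporter transcription units; PXR activity read through a Gal4 chimera. 24 h exposure. RT-PCR/CE fluorescence; upward curve fit referenced to DMSO.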

Experiment [10] deals with human RAR-related Orphan Receptor gamma (RORg), RORC (gene 6097) (UniProt P51449). Kind of experiment: ATG_RORg_TRANS: Attagene TRANS-FACTORIAL HepG2 Assay for human RAR-related Orphan Receptor gamma (RORg) (AID 2283011).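 On AC50: potency for induction of reporter transcripts above DMSO so activators.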 A digest of the protocol:
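Activity is scored as increase in GAL4-UAS reporter mRNA over DMSO, detected by fluorescent RT-PCR and capillary electrophoresis in HepG2 cells transiently expressing a RORg-Gal4 chimera, 24 h after dosing.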

In experiment [11] the target is Retinoic acid receptor RXR-alpha (Homo sapiens) (UniProt P19793). Kind of experiment: ATG_RXRa_TRANS: Attagene TRANS-FACTORIAL HepG2 Assay for human Retinoid X Receptor alpha (RXRa) (AID 2283012). A digest of the protocol: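 Read-out: fluorescent reporter-transcript fragments quantified by capillary electrophoresis after RT-PCR. Transiently transfected HepG2 cells carrying GAL4-UAS reporters and NR-GAL4 chimeras were exposed to chemical for 24 h; activity scored as increase over DMSO.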

Experiment [12] has as its target human RAR-related Orphan Receptor beta (RORb), RORB (gene 6096) (UniProt Q92753). Kind of experiment: ATG_RORb_TRANS: Attagene TRANS-FACTORIAL HepG2 Assay for human RAR-related Orphan Receptor beta (RORb) (AID 2283010). The procedure, abridged: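 HepG2, transient MRTU transfection (GAL4-UAS reporters, exogenous NR-Gal4 chimeras); 24 h compound exposure; total RNA → RT-PCR → 6-FAM primer extension → HpaI digest → CE fluorescence. Positive direction vs DMSO baseline.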

The target of experiment [13] is Retinoic acid receptor alpha (Homo sapiens) (UniProt P10276). Kind of experiment: ATG_RARa_TRANS: Attagene TRANS-FACTORIAL HepG2 Assay for human Retinoic Acid Receptor alpha (RARa) (AID 2283005). The procedure, abridged:
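Reporter transcripts, measured by RT-PCR with fluorescent labeling and capillary electrophoresis after 24 h dosing, reflect activity of an exogenous human RARa–GAL4 fusion in transiently transfected HepG2. Fitted for increase relative to DMSO.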

For experiment [14], the target named is human Retinoic Acid Receptor gamma (RARg), RARG (gene 5916) (UniProt P13631). As to the kind of experiment: ATG_RARg_TRANS: Attagene TRANS-FACTORIAL HepG2 Assay for human Retinoic Acid Receptor gamma (RARg) (AID 2283009). A digest of the protocol: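 Readout: reporter transcript levels via RT-PCR, 6-FAM primer-extension labelling, HpaI digestion and capillary electrophoresis. Cells: HepG2 carrying transfected RARg-GAL4 chimera plus UAS reporter set. Dosing 24 h; DMSO negative control.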

Structures are written as SMILES. Inconclusive results are not listed. Calls of active or inactive are those of the source. How the source made its calls, unless noted: active means hit-call score of the fitted dose curve at least 0.9, where 1 is the maximum; inconclusive means response in the unintended direction; inactive means score below 0.9.

As a reminder, the AC50 is the concentration giving half of the maximal activity seen.

Chain of Retinoic acid receptor RXR-alpha (Homo sapiens) (P19793 whole entry, looked up, the tested form may be a part): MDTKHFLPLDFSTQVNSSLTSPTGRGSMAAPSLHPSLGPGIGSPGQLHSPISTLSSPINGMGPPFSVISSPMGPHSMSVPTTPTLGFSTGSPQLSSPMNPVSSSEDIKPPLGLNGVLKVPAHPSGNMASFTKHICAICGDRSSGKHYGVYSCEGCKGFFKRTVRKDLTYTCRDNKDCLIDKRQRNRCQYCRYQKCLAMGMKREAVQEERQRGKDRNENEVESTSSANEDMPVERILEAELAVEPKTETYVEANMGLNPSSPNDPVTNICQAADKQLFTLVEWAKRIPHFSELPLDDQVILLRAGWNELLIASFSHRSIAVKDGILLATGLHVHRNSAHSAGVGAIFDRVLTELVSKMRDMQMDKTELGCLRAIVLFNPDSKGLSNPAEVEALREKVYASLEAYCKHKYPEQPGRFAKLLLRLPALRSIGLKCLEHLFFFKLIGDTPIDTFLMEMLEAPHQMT
Chain of Retinoic acid receptor alpha (Homo sapiens) (P10276 whole entry, looked up, the tested form may be a part): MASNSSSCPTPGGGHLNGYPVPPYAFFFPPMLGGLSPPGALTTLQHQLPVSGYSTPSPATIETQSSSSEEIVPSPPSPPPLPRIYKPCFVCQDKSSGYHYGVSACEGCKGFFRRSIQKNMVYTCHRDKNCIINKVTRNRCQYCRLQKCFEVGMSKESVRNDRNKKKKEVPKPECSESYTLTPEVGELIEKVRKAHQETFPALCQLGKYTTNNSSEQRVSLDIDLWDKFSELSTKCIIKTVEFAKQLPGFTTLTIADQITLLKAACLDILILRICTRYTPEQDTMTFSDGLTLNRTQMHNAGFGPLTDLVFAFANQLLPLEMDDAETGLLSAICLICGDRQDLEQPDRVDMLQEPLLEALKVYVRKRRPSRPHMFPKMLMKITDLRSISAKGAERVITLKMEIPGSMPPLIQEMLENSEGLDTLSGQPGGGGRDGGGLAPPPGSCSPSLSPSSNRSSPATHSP
Chain of human Peroxisome Proliferator-activated Receptor delta (PPARd), PPARD (gene 5467) (Q03181 whole entry, looked up, the tested form may be a part): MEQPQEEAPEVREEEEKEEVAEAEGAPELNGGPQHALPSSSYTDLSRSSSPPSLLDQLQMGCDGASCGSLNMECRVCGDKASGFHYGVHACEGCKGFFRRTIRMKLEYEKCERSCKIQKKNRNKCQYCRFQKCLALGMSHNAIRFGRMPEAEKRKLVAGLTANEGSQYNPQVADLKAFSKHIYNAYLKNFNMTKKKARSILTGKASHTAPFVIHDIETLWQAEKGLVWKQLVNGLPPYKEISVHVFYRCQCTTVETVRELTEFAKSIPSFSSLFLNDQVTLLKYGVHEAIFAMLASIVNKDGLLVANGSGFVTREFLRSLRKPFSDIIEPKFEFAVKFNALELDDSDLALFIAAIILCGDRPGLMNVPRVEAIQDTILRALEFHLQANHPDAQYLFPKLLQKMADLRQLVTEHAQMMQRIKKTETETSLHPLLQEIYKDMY
Chain of Peroxisome proliferator-activated receptor gamma (Homo sapiens) (P37231 whole entry, looked up, the tested form may be a part): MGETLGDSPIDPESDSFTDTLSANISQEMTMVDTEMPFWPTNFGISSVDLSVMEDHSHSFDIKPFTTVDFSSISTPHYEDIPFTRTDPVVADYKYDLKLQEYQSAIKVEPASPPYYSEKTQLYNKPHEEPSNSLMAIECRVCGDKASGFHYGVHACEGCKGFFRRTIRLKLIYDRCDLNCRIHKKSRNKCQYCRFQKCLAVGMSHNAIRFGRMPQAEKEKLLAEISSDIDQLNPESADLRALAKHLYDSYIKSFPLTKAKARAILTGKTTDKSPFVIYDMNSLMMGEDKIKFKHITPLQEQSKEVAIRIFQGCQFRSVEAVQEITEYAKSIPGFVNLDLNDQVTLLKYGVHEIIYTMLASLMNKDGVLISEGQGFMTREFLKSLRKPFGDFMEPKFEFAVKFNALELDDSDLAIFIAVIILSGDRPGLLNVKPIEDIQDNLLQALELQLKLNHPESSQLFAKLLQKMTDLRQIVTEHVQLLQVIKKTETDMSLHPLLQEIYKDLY
Chain of human Peroxisome Proliferator-activated Receptor alpha (PPARa), PPARA (gene 5465) (Q07869 whole entry, looked up, the tested form may be a part): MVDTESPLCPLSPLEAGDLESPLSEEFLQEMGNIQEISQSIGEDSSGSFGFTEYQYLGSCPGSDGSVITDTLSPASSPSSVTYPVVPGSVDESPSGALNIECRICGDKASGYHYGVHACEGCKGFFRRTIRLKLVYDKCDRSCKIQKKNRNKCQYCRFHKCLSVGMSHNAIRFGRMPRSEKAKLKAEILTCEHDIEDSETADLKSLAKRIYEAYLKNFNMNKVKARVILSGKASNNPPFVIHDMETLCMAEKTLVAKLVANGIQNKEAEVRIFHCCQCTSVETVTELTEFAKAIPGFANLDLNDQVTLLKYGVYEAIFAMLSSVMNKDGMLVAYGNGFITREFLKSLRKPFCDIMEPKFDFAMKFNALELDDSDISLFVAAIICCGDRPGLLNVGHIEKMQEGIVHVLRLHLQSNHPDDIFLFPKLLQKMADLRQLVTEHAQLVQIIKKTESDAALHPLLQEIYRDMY
Chain of Myc proto-oncogene protein (Homo sapiens) (P01106 whole entry, looked up, the tested form may be a part): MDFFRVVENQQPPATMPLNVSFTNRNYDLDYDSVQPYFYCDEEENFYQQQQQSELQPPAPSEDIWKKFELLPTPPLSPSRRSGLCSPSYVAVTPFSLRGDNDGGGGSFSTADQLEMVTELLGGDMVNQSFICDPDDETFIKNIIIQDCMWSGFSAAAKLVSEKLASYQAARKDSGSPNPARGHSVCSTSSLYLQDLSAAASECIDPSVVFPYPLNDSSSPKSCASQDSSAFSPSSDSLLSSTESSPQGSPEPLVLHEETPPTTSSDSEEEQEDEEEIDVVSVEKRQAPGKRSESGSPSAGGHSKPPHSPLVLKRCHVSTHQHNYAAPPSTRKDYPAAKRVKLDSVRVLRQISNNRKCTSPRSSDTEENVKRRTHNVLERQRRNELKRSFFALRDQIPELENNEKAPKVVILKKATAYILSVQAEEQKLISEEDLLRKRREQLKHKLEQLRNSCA
Chain of human RAR-related Orphan Receptor gamma (RORg), RORC (gene 6097) (P51449 whole entry, looked up, the tested form may be a part): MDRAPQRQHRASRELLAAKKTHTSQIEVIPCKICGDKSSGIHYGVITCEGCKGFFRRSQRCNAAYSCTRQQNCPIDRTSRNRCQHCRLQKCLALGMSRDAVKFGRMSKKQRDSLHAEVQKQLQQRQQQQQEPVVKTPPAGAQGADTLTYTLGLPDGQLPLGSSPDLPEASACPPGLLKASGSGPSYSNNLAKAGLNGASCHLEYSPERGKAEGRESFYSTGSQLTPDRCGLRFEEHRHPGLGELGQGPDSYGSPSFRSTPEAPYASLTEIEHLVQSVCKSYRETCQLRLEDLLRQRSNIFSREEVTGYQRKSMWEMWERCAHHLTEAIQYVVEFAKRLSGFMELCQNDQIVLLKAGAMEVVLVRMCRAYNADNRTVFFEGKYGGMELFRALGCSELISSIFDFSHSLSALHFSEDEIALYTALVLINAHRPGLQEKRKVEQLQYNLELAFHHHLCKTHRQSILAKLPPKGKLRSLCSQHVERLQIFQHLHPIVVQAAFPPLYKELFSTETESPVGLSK
Chain of human Retinoic Acid Receptor gamma (RARg), RARG (gene 5916) (P13631 whole entry, looked up, the tested form may be a part): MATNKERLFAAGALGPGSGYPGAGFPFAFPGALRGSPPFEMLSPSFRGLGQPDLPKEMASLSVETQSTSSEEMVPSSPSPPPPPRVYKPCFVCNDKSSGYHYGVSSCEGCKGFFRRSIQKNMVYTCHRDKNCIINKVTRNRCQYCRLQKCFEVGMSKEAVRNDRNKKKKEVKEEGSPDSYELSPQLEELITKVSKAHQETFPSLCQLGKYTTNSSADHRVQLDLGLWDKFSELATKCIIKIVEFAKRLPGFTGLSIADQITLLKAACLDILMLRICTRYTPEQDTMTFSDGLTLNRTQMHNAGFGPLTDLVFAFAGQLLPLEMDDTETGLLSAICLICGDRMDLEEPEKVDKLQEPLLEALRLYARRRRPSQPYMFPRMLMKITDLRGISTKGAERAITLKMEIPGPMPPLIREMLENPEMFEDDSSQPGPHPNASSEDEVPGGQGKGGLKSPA
Chain of human RAR-related Orphan Receptor beta (RORb), RORB (gene 6096) (Q92753 whole entry, looked up, the tested form may be a part): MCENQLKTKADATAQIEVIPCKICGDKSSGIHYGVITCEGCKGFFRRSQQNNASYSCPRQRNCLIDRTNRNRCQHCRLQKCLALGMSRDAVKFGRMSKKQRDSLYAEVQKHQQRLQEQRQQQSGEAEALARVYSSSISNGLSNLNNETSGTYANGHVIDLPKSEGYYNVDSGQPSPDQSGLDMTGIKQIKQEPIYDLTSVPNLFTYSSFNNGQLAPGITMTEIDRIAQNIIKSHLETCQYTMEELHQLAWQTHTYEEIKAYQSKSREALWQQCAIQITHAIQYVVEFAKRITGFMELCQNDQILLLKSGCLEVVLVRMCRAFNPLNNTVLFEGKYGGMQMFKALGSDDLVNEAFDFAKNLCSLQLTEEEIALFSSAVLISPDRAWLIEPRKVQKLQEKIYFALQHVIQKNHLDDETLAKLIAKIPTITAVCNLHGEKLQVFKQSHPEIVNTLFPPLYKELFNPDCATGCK
Chain of Cellular tumor antigen p53 (Homo sapiens) (P04637 whole entry, looked up): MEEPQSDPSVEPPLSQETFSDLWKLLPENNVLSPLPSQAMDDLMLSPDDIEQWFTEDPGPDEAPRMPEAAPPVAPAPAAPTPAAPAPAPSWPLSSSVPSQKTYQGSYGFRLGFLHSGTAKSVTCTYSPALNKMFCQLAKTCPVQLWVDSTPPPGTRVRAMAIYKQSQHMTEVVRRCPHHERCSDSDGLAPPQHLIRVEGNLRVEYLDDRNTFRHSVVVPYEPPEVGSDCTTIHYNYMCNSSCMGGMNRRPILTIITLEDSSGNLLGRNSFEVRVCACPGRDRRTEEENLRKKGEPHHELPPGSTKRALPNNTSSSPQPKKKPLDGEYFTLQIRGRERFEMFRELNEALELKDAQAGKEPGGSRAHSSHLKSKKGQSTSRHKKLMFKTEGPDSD

Regarding `CCc1ccccc1C`, the outcome in experiment [1], in experiment [2], in experiment [3], in [4], in experiment [5] and in experiment [6] was inactive. In addition, the outcome in [7], in experiment [8], in experiment [9], in experiment [10] and in [11] was inactive.
Turning to `CN(CCCC(=O)c1cccnc1)N=O`, the compound was called inactive in [1], in experiment [2], in experiment [3], in experiment [4], in [5] and in experiment [6]. Moreover, the compound was classed as inactive in [7], in experiment [9], in [12], in experiment [10] and in experiment [11].
Take `ClCCBr`: the outcome in experiment [1], in experiment [2], in [3], in [4], in [5] and in experiment [6] was inactive. Moreover, the call in experiment [7], in experiment [9], in [12], in [10] and in experiment [11] was inactive.
Turning to `COP(=O)(OC)O/C(=C\Cl)c1cc(Cl)c(Cl)cc1Cl`, the AC50 in [1] is 180 µM (active); in [3] it was 25.8 µM (active); in experiment [4] it was 27.6 µM (active); in experiment [5], 161 µM (active); in experiment [6], 64.8 µM (active); in [8], 10.8 µM (active). Besides, the half-maximal activity concentration (AC50) in experiment [9] is 0.862 µM (active). The compound was classed as inactive in experiment [2], in [7] and in [11].
For the compound `O=C/C=C/c1ccccc1`, the compound was called inactive in experiment [1], in experiment [2], in experiment [4], in [5], in [6] and in [12]. Further, in experiment [11], the call was inactive. The AC50 is 30.8 µM (active) in experiment [3], 28.7 µM (active) in [8] and 12.1 µM (active) in experiment [9].
Consider `O=[N+]([O-])c1c(Cl)c(Cl)cc(Cl)c1Cl`, for which the call in experiment [1], in experiment [2], in experiment [4], in experiment [5], in experiment [6] and in experiment [7] was inactive. Besides, the result in [13], in experiment [9], in experiment [14] and in experiment [11] was inactive. Besides, the AC50 is 57.3 µM (active) in [3] and 0.905 µM (active) in experiment [8].
Regarding `N#CN=C(N)N`, the compound was called inactive in [1], in experiment [2], in experiment [3], in experiment [4], in experiment [5] and in experiment [6]. Moreover, the compound was called inactive in [7], in [9] and in experiment [11].
In the case of `CC(=[OH+])/C=C(/C)[O-].CC(=[OH+])/C=C(/C)[O-].CC(=[OH+])/C=C(/C)[O-].[Fe]`, the call in experiment [1], in experiment [2], in experiment [4], in [5], in experiment [6] and in experiment [8] was inactive. Also, the concentration at half-maximal activity (AC50) in experiment [3] is 16.9 µM (active).
Take `O=C1C(Cl)=C(Cl)C(=O)c2ccccc21`: the outcome in experiment [1], in experiment [2], in experiment [4], in [5], in experiment [6] and in [13] was inactive. For the same compound, the compound was classed as inactive in experiment [8], in experiment [9], in experiment [14], in experiment [12], in experiment [10] and in experiment [11]. For the same compound, in experiment [3], the AC50 was 2.2 µM (active).
On to `CCC(=O)c1ccccc1`, for which the outcome in experiment [1], in [2], in experiment [3], in [4], in [5] and in experiment [6] was inactive. The outcome in experiment [7], in experiment [8], in experiment [12] and in experiment [11] was inactive.
With `O=C(CCl)CCl`, the outcome in experiment [1], in [6], in experiment [9], in experiment [12] and in [11] was inactive. Also, the half-maximal activity concentration (AC50) was 33.4 µM (active) in experiment [2]; 8.44 µM (active) in experiment [3]; 26.1 µM (active) in experiment [4]; 58.6 µM (active) in [5]; 60.1 µM (active) in experiment [10].
As for `O=C(Cl)c1ccc(Cl)cc1`, the result in experiment [1], in experiment [2], in [3], in experiment [4], in experiment [5] and in experiment [6] was inactive. Moreover, the call in experiment [13], in experiment [8], in [10] and in experiment [11] was inactive.
For `N#CCCO`, the compound was called inactive in experiment [1], in experiment [2], in experiment [3], in [4], in experiment [5] and in experiment [6]. Besides, the compound was classed as inactive in [14], in experiment [12], in [10] and in experiment [11].
In the case of `COc1cc2c(cc1OC)[C@@]13CCN4CC5=CCO[C@H]6CC(=O)N2[C@H]1[C@H]6[C@H]5C[C@H]43`, the outcome in experiment [1], in [2], in experiment [3], in [4], in experiment [5] and in experiment [6] was inactive. For the same compound, the compound was called inactive in experiment [8], in experiment [9] and in [10].
